Source: PubChem BioAssay (Tox21)
Inconclusive results are not listed. Activity calls are given as the source filed them. Unless noted, calls come from the whole dose curve; as a rule, active = well fitted curve in the direction sought with a large enough effect in the repeat runs; inconclusive = weak or mixed curves; inactive = no such curve, though single readings can be large; an effect the other way counts as inactive or inconclusive.

Legend:
[1] = qHTS assay to identify small molecule antagonists of the estrogen receptor alpha (ER-alpha) signaling pathway using the BG1 cell line in the presence of 0.1 nM 17-beta-estradiol - cell viability counter screen (AID 1259241); note: nearly all actives have a fitted effect of over 40% in size; note: potency is the fitted concentration of half-maximal effect
Outline: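 Cytotoxicity counter-screen: live-cell protease activity measured by fluorescence (30 min reagent step) in the same wells. Cells were VM7Luc4E2 with endogenous ER-alpha and ERE-driven luciferase, treated 22 hr at 37C alongside 0.1 nM 17beta-estradiol final.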

[2] = qHTS assay to identify small molecule antagonists of the androgen receptor (AR) signaling pathway using the MDA cell line in the presence of 0.5 nM R1881 - cell viability counter screen (AID 1259242); note: nearly all actives have a fitted effect of over 45% in size; note: potency is the fitted concentration of half-maximal effect
Outline: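 MDA-kb2 cells (MMTV-luciferase, AR/GR responsive) were treated with compounds plus 0.5 nM R1881 (final) for 16 hr at 37C, 0% CO2. Viability was then read in the same wells as live-cell protease fluorescence (CellTiter-Fluor, 30 min).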

[3] = molecular target: Androgen receptor (Homo sapiens) (UniProt P10275); assay: qHTS assay to identify small molecule antagonists of the androgen receptor (AR) signaling pathway using the MDA cell line in the presence of 0.5 nM R1881 (AID 1259243); note: nearly all actives have a fitted effect of over 50% in size; note: potency is the fitted concentration of half-maximal effect
Chain of Androgen receptor (Homo sapiens) (P10275 whole entry, looked up): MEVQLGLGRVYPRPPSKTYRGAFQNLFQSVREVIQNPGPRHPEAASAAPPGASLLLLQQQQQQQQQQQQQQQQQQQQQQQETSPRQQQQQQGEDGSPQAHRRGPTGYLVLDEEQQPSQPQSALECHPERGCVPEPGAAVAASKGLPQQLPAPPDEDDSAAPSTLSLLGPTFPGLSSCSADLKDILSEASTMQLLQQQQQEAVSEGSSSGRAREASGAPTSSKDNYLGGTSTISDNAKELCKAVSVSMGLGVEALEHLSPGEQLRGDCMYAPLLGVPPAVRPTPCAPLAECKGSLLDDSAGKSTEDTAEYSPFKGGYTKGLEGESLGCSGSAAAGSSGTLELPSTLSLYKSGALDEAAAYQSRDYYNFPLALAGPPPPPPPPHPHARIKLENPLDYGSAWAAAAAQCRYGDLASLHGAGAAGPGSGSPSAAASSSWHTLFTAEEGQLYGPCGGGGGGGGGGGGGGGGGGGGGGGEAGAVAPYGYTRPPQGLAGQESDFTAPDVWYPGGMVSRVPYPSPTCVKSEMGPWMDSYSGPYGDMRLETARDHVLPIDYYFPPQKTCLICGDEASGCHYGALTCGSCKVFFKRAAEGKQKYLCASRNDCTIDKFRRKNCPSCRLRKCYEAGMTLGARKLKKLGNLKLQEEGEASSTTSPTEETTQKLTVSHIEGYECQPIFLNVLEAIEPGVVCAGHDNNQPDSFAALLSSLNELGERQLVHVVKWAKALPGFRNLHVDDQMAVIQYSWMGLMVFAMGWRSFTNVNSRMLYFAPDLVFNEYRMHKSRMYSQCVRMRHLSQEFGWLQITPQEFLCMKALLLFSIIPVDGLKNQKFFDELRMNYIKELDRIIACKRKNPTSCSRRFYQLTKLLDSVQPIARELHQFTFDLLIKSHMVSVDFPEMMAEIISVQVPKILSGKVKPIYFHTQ
Outline: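 MDA-kb2 cells (MMTV-luciferase, responsive to AR and GR) at 3,000/well, rested 5 h at 37C, 0% CO2, then given compounds plus 0.5 nM R1881 (final) for 16 hr. Luciferase read with ONE-Glo after 30 min at room temperature.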

[4] = molecular target: Estrogen receptor (Homo sapiens) (UniProt P03372); assay: qHTS assay to identify small molecule antagonists of the estrogen receptor alpha (ER-alpha) signaling pathway using the BG1 cell line in the presence of 0.1 nM 17-beta-estradiol (AID 1259244); note: nearly all actives have a fitted effect of over 50% in size; note: potency is the fitted concentration of half-maximal effect
Chain of Estrogen receptor (Homo sapiens) (P03372 whole entry, looked up): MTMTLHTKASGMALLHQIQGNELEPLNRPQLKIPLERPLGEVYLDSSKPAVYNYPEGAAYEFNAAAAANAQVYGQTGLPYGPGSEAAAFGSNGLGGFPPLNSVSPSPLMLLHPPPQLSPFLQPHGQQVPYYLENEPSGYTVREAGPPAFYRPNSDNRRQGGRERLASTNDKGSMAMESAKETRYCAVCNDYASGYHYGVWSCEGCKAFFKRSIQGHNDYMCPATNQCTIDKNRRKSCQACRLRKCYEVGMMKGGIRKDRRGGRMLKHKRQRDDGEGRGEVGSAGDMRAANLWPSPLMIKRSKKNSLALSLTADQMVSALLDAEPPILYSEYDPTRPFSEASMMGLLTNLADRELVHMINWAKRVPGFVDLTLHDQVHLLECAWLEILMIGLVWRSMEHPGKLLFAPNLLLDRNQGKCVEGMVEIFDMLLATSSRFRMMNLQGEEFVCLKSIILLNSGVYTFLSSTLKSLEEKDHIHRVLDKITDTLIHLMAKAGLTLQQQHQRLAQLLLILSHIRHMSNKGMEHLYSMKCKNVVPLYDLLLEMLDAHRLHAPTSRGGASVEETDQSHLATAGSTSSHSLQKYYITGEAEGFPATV
Outline: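 VM7Luc4E2 cells (endogenous full-length ER-alpha, 4×ERE-luciferase), kept 5 days in phenol red-free, charcoal-stripped FBS medium; 4,000 cells/well. Compounds added with 0.1 nM (final) 17beta-estradiol, 22 hr at 37C; luminescence read with ONE-Glo after 30 min.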

[5] = qHTS assay to identify small molecule HDAC inhibitors (AID 1259364); note: nearly all actives have a fitted effect of over 45% in size; note: potency is the fitted concentration of half-maximal effect; for activity change, negative = inhibition: top concentration of the series differs between compounds
Outline: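 Wild-type HCT-116 cells, plated overnight at 37 C, exposed to compounds 2 hr at 37 C; luminogenic HDAC-Glo substrate then added 30 min at room temperature. Luminescence reports relative endogenous class I/II HDAC activity.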

[6] = qHTS assay to identify small molecule agonists of the sonic hedgehog signaling (Shh) pathway - cell viability counter screen (AID 1259366); note: nearly all actives have a fitted effect of over 50% in size; note: potency is the fitted concentration of half-maximal effect
Outline: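 Cytotoxicity counter screen: CellTiter-Fluor reagent added after 23 h compound exposure, then 1 h at 37C and fluorescence read. Cells were 3T3 Gli1-Luc, seeded 2,000 per well and dosed 4 h post-plating.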

[7] = qHTS assay to identify small molecule antagonists of the sonic hedgehog signaling (Shh) pathway - cell viability counter screen (AID 1259367); note: nearly all actives have a fitted effect of over 55% in size; note: potency is the fitted concentration of half-maximal effect
Outline: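 Cells: 3T3 Gli1-Luc, 2,000/well, 4 hr pre-incubation. Compounds in DMSO, then conditioned medium. Incubation 24 hr, 37C, 5% CO2. CellTiter-Fluor at 23 hr, 1 hr, fluorescence.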

[8] = qHTS assay to identify small molecule agonists of the sonic hedgehog signaling (Shh) pathway (AID 1259368; calls by dose curve;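 note: NIH/3T3-derived 3T3Gli1-Luc cells carrying a stable Gli1-driven firefly luciferase reporter; series mostly up to about 92 µM; nearly all actives have a fitted effect of over 15% in size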)
Outline: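 NIH/3T3-derived 3T3Gli1-Luc cells with stably integrated Gli1-driven firefly luciferase, 2,000 cells/well, compounds added after 4 hr. Incubated 24 hr at 37C, 5% CO2; luminescence read after 30 min with luciferase reagent at room temperature.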

[9] = qHTS assay to identify small molecule antagonists of the sonic hedgehog signaling (Shh) pathway (AID 1259369; calls by dose curve; note: nearly all actives have a fitted effect of over 45% in size; note: potency is the fitted concentration of half-maximal effect)
Outline: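 NIH/3T3-derived Gli1-Luc reporter cells plated 4 h, dosed with compound, then stimulated with conditioned medium for 24 h at 37 C. Firefly luciferase luminescence read after 30 min with detection reagent at room temperature.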

[10] = qHTS assay to identify small molecule HDAC inhibitors - cell viability counter screen (AID 1259365); note: series mostly up to about 92 µM; nearly all actives have a fitted effect of over 50% in size
Outline: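 CellTiter-Glo luminescence (30 min, room temperature) reported viability after a 2 h compound exposure at 37 C. Cells: wild-type HCT-116, 1,500 per well, seeded the night before.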
% is set by controls: 0 for no effect and ±100 for the full control effect.

O=C(Cl)c1ccc(Cl)cc1
inactive: Potency [1] | Potency [2] | Potency [3] | Potency [4] | Potency [5] | Potency [6] | Potency [7] | Potency [8] | Potency [9]

N#C/C=C/c1ccccc1
inactive: Potency [1] | Potency [2] | Potency [3] | Potency [4] | Potency [5] | Potency [10] | Potency [6] | Potency [7] | Potency [8] | Potency [9]

CCCCOCN(C(=O)CCl)c1c(CC)cccc1CC
inactive: Potency [1] | Potency [2] | Potency [4] | Potency [5] | Potency [10] | Potency [8]
active: Potency [3] 30.6 µM | Potency [7] 61.1 µM

CCOP(=S)(OCC)SCS(=O)(=O)CC
inactive: Potency [1] | Potency [2] | Potency [3] | Potency [4] | Potency [10] | Potency [6] | Potency [7] | Potency [8] | Potency [9]

CNC(C)Cc1ccc2c(c1)OCO2 (stereo not drawn)
inactive: Potency [1] | Potency [2] | Potency [3] | Potency [4] | Potency [5] | Potency [8]
active: Potency [9] 18.9 µM

N#Cc1ccccc1N
inactive: Potency [1] | Potency [2] | Potency [3] | Potency [5] | Potency [10] | Potency [6] | Potency [7] | Potency [8]

N#CCCSCCC#N
inactive: Potency [1] | Potency [2] | Potency [3] | Potency [4] | Potency [5] | Potency [6] | Potency [7] | Potency [8] | Potency [9]

CC(=O)O[C@H]1CC[C@@]2(C)C(=CC[C@@H]3[C@@H]2CC[C@]2(C)C(=O)CC[C@@H]32)C1
active: Potency [3] 5.45 µM
inactive: Potency [1] | Potency [2] | Potency [4] | Potency [5] | Potency [6] | Potency [7] | Potency [8]

Nc1ccccc1C(=O)Oc1ccc2ccccc2c1
active: Potency [5] 8.63 µM
inactive: Potency [1] | Potency [2] | Potency [3] | Potency [10] | Potency [6] | Potency [7] | Potency [8]

CC(O)C#N (stereo not drawn)
inactive: Potency [1] | Potency [2] | Potency [3] | Potency [4] | Potency [10] | Potency [6] | Potency [7] | Potency [8] | Potency [9]

CC(Cl)CN(C)C (stereo not drawn)
inactive: Potency [1] | Potency [2] | Potency [3] | Potency [4] | Potency [5] | Potency [6] | Potency [7] | Potency [8]

C[C@@H]1O[C@@H](O[C@H]2C[C@@H](O)[C@]3(CO)[C@H]4[C@H](O)C[C@]5(C)[C@@H](C6=CC(=O)OC6)CC[C@]5(O)[C@@H]4CC[C@]3(O)C2)[C@H](O)[C@H](O)[C@H]1O
inactive: Potency [1] | Potency [2] | Potency [3] | Potency [4] | Potency [5] | Potency [10] | Potency [6] | Potency [7] | Potency [8] | Potency [9]

CCSC(C)CC1CC(=O)C(/C(CC)=N/OC/C=C/Cl)=C(O)C1 (stereo not drawn)
inactive: Potency [1] | Potency [2] | Potency [3] | Potency [4] | Potency [5] | Potency [10] | Potency [6] | Potency [7] | Potency [8] | Potency [9]

BrCC(Br)c1ccccc1 (stereo not drawn)
inactive: Potency [1] | Potency [2] | Potency [3] | Potency [4] | Potency [5] | Potency [10] | Potency [6] | Potency [7] | Potency [8] | Potency [9]

CCOC(=O)CC(=O)CCl
inactive: Potency [1] | Potency [2] | Potency [4] | Potency [5] | Potency [10] | Potency [6] | Potency [7] | Potency [8] | Potency [9]
active: Potency [3] 30.6 µM

COP(N)(=S)OC
inactive: Potency [1] | Potency [2] | Potency [3] | Potency [4] | Potency [5] | Potency [10] | Potency [6] | Potency [7] | Potency [8]

NC(=O)CCl
inactive: Potency [1] | Potency [2] | Potency [3] | Potency [4] | Potency [5] | Potency [10] | Potency [7] | Potency [8]

[Cl][Sn]([c]1ccccc1)([c]1ccccc1)[c]1ccccc1
inactive: activity change, negative = inhibition [4] -95.6% [at 19 µM] | activity change, negative = inhibition [5] -5.43% [at 19 µM] | activity change, negative = cytotoxicity [10] 26.2% [at 19 µM] | activity change [8] -11.2% [at 18.9 µM, stronger effect = higher value]
active: Potency [1] 4.11 µM | Potency [2] 1.64 µM | Potency [3] 0.82 µM | Potency [6] 0.231 µM | Potency [7] 0.366 µM

N#Cc1ccc(O)cc1
inactive: Potency [1] | Potency [2] | Potency [3] | Potency [4] | Potency [5] | Potency [10] | Potency [6] | Potency [7] | Potency [8] | Potency [9]

CCOC(=O)c1ccccc1S(=O)(=O)NC(=O)Nc1nc(Cl)cc(OC)n1
inactive: Potency [1] | Potency [2] | Potency [3] | Potency [4] | Potency [5] | Potency [10] | Potency [6] | Potency [7] | Potency [8] | Potency [9]

CC1(C)CN=C(NN=C(/C=C/c2ccc(C(F)(F)F)cc2)/C=C/c2ccc(C(F)(F)F)cc2)NC1
inactive: Potency [5] | Potency [10] | Potency [8]
active: Potency [1] 61.1 µM | Potency [2] 24.3 µM | Potency [3] 17.2 µM | Potency [4] 48.6 µM | Potency [6] 19.3 µM | Potency [7] 17.2 µM | Potency [9] 6.86 µM

COP(=O)(CCC(=O)NCO)OC
inactive: Potency [1] | Potency [2] | Potency [3] | Potency [4] | Potency [5] | Potency [6] | Potency [7] | Potency [8] | Potency [9]

CN(CCCC(=O)c1cccnc1)N=O
inactive: Potency [1] | Potency [2] | Potency [3] | Potency [4] | Potency [5] | Potency [10] | Potency [6] | Potency [7] | Potency [8] | Potency [9]
